# Assay results taken from the supplement of paper PMC6853941.
# Unmarked numbers belong to inactive results.
# Test system: MCF10A
# Assay: perturbation Mahalanobis distance of morphological profile vs DMSO controls (Mahalanobis distance (SD units)); higher = stronger morphological change, active = 7 or more
# Conditions: 72 h
# Procedure: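 MCF10A cells were seeded onto drugs dispensed acoustically into 384-well plates, using one dose per drug chosen from its human peak plasma concentration, and incubated for 72 h at 37 °C. Cells were stained for DNA, tubulin and mitochondria and imaged; 78 CellProfiler features were extracted, plate-normalised and compared with DMSO wells.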
# [1] = screen batch: Batch1_Mahalanobis_Distance
# [2] = screen batch: Batch2_Mahalanobis_Distance
SMILES,perturbation Mahalanobis distance [1],perturbation Mahalanobis distance [2]
C=CC[C@@H]1/C=C(\C)C[C@H](C)C[C@H](OC)[C@H]2O[C@@](O)(C(=O)C(=O)N3CCCC[C@H]3C(=O)O[C@H](/C(C)=C/[C@@H]3CC[C@@H](O)[C@H](OC)C3)[C@H](C)[C@@H](O)CC1=O)[C@H](C)C[C@@H]2OC [Tacrolimus] (0.09 µM),2.64,2.28
CO[C@H]1O[C@@H]2O[C@@]3(C)CC[C@H]4[C@H](C)CC[C@@H]([C@H]1C)[C@@]24OO3 [Artemether] (3.9 µM),1.96,2.48
CNS(=O)(=O)Cc1ccc2[nH]cc(CCN(C)C)c2c1 [Sumatriptan] (1 µM),1.95,3.35
C[C@]12C=CC(=O)N[C@@H]1CC[C@@H]1[C@@H]2CC[C@]2(C)[C@@H](C(=O)Nc3cc(C(F)(F)F)ccc3C(F)(F)F)CC[C@@H]12 [Dutasteride] (12 µM),2.35,2.96
CN/C(=C\[N+](=O)[O-])NCCSCc1csc(CN(C)C)n1 [Nizatidine] (7.5 µM),2.51,2.13
NNC(=O)c1ccncc1 [Isoniazid] (73.5 µM),6.37,2.59
CN1CCC(=C2c3ccccc3CCc3cccnc32)CC1 [Azatadine] (0.43 µM),2.42,2.53
CC[N+](C)(CC)CCOC(=O)C(O)(c1ccccc1)C1CCCCC1 (stereo unspecified) [Oxyphenonium Bromide] (0.07 µM),2.2,2.44
O=C1c2c(O)ccc(O)c2C(=O)c2c(NCCNCCO)ccc(NCCNCCO)c21 [Mitoxantrone] (3.4 µM),9.47 (active),16.4 (active)
CC(C)NCC(O)c1ccc(O)c(O)c1 (stereo unspecified) [Isoproterenol] (11.8 µM),3.12,4.76
O=C1CCC(N2C(=O)c3ccccc3C2=O)C(=O)N1 (stereo unspecified) [Thalidomide] (19.4 µM),2.34,2.83
Cc1cc(C)cc(OCC2CNC(=O)O2)c1 (stereo unspecified) [Metaxalone] (38.4 µM),3.33,4.58
NN1CCOC1=O [3-Amino-2-Oxazolidinone] (49 µM),2.59,2.76
S=c1nc[nH]c2nc[nH]c12 [6-Mercaptopurine] (9.9 µM),2.97,8.34 (active)
Nc1ccc(O)c(C(=O)O)c1 [Mesalazine] (39.2 µM),3.41,2.94
Cc1c(OCC(F)(F)F)ccnc1CS(=O)c1nc2ccccc2[nH]1 (stereo unspecified) [Lansoprazole] (23 µM),4.87,8.49 (active)
CC(=O)O[C@]1(C(C)=O)CC[C@H]2[C@@H]3CCC4=CC(=O)CCC4=C3[C@@H](c3ccc(N(C)C)cc3)C[C@@]21C [Ulipristal Acetate] (3.9 µM),9.29 (active),10.4 (active)
Clc1ccc2c(c1)C(N1CCNCC1)=Nc1ccccc1O2 [Amoxapine] (9.6 µM),2.24,3.6
CC(=O)S[C@@H]1CC2=CC(=O)CC[C@]2(C)[C@H]2CC[C@@]3(C)[C@@H](CC[C@@]34CCC(=O)O4)[C@H]12 [Spironolactone] (3 µM),3.75,5.83
NCCCC(N)(C(=O)O)C(F)F (stereo unspecified) [Eflornithine] (319.5 µM),2.24,2.74
C[C@@H]1O[C@@]2(CS1)CN1CCC2CC1 [Cevimeline] (1.5 µM),3.07,3.45
CCC(c1ccccc1)c1c(O)oc2ccccc2c1=O (stereo unspecified) [Phenprocoumon] (64.2 µM),2.32,3.97

SMILES,perturbation Mahalanobis distance [1],perturbation Mahalanobis distance [2]
NC(N)=NCC1COC2(CCCCC2)O1 (stereo unspecified) [Guanadrel] (140.7 µM),2.66,2.51
CC[C@H]1OC(=O)[C@H](C)[C@@H](O[C@H]2C[C@@](C)(OC)[C@@H](O)[C@H](C)O2)[C@H](C)[C@@H](O[C@@H]2O[C@H](C)C[C@H](N(C)C)[C@H]2O)[C@](C)(O)C[C@@H](C)CN(C)[C@H](C)[C@@H](O)[C@]1(C)O [Azithromycin] (6.7 µM),3.29,4.74
NC(=O)N[C@@H](CCC(=O)O)C(=O)O [Carglumic Acid] (68.4 µM),2.14,2.6
CN1C[C@H]2c3ccccc3Oc3ccc(Cl)cc3[C@@H]2C1 [Asenapine] (0.07 µM),2.56,2.47
CN1C(=O)CC(c2ccccc2)C1=O (stereo unspecified) [Phensuximide] (52.9 µM),3.2,2.78
O=C(CCCCCCC(=O)Nc1ccccc1)NO [Vorinostat] (9.8 µM),11 (active),18.4 (active)
Nc1nnc(-c2cccc(Cl)c2Cl)c(N)n1 [Lamotrigine] (54.6 µM),2.15,2.9
C[C@@](N)(Cc1ccc(O)c(O)c1)C(=O)O [Methyldopa] (118.4 µM),3.81,3.85
O=C1CC2(CCCC2)C(O)C(=O)N1CCCCN1CCN(c2ncccn2)CC1 (stereo unspecified) [6-Hydroxybuspirone] (0.05 µM),3.46,3.29
NS(=O)(=O)c1cc(Cl)c(Cl)c(S(N)(=O)=O)c1 [Dichlorphenamide] (214.8 µM),2.6,4.41
CN(C)C(=N)N=C(N)N [Metformin] (38.4 µM),1.76,1.8
COc1cccc2c1C(=O)c1c(O)c3c(c(O)c1C2=O)C[C@@](O)(C(=O)CO)C[C@@H]3O[C@H]1C[C@H](N)[C@H](O)[C@H](C)O1 [Doxorubicin] (0.18 µM),11.1 (active),16.7 (active)
Nc1nc(NC2CC2)c2ncn(C3C=C[C@H](CO)C3)c2n1 (stereo partly specified) [Abacavir] (74.4 µM),3.81,2.47
COCCCC/C(=N\OCCN)c1ccc(C(F)(F)F)cc1 [Fluvoxamine] (3.9 µM),2.43,2.47
O=[N+]([O-])c1cnc(CO)n1CCO [Hydroxymetronidazole] (58.4 µM),2.36,3.44
CC(=O)O[C@H]1C[C@@H]2CC[C@@H]3[C@H](CC[C@@]4(C)[C@H]3C[C@H]([N+]3(C)CCCCC3)[C@@H]4OC(C)=O)[C@@]2(C)C[C@@H]1N1CCCCC1 [Vecuronium Bromide] (3.3 µM),3.8,2.49
OCCN1C[C@H](O)[C@@H](O)[C@H](O)[C@H]1CO [Miglitol] (45.4 µM),1.78,2.1
C1CNCCN1 [Piperazine Hexahydrate] (5.8 µM),2.12,2.76
CCN(CC)CCCC(C)Nc1ccnc2cc(Cl)ccc12 (stereo unspecified) [Chloroquine] (4.7 µM),2.4,2.82
OCC(O)COc1ccc(Cl)cc1 (stereo unspecified) [Chlorphenesin] (83.9 µM),2.63,4
Cc1nnc(C(=O)NC(C)(C)C2=N/C(=C(\O)NCc3ccc(F)cc3)C(=O)C(=O)N2C)o1 [Raltegravir] (22.5 µM),6.75,4.95
